# In all, about 48,000 compounds went through this assay and about 13,000 (27%) showed an effect of 50% or more. The list shows a part of the results.
# Test system: Wolbachia pipientis
# Experiment: Anti-Wolbachia Cell-Based Screen
# Format: functional
# Parameters: scale not given: in the data most compounds retested in dose-response had high values
# Conditions: 5 µM
row,SMILES,Percent Effect
1,CCC(=O)N1CCC(O)(c2ncc(OC)nc2OC)CC1,-0.9107%
2,Cn1cc(CN2C[C@@H]3COC[C@]3(COCC3CC3)C2)cn1.O=C(O)C(F)(F)F,100.8%
3,CN(C)Cc1nn(C)c2c1CCN(C(=O)c1cnccn1)C2.O=C(O)C(F)(F)F,-5.117%
4,Cc1cc(C)n(NC(=O)c2ccccc2F)c(=O)c1,67.62%
5,Cc1ccc(N2CCc3sc(C(=O)NCCN4CCCC4)cc32)nn1,102.9%
6,O=C(O)CN1CCC2(CCc3ccccc32)CC1,-5.092%
7,CCn1cc(CN(C)C(=O)C(c2ccccc2C)N(C)C)cn1 (stereo unspecified),1.037%
8,CCOC(=O)N1CCN(CC(=O)Nc2nnc(C)s2)CC1,-13.53%
9,CN(C)C(=O)CSc1nnc(CCNC(=O)OC(C)(C)C)o1,15.65%
10,CN(C)S(=O)(=O)N1CCCC(C)(c2ncc(C(N)=O)s2)C1 (stereo unspecified),191.5%
11,CN1CCCN(c2nc(C3CC3)ns2)CC1,-64.99%
12,O=C(O)c1cc(-c2cccnc2)cc(S(=O)(=O)N2CCCCCC2)c1,-2.874%
13,CNCC(=O)Nc1cccc(-c2cnc(NCCO)nc2)c1,140.4%
14,CC1N(C)C(=O)COC12CCN(C(=O)Cc1ccsc1)CC2 (stereo unspecified),1.71%
15,Cc1cc(C(=O)NCC(=O)NC(c2ncccc2C)C(C)C)c(C)o1 (stereo unspecified),-6.286%
16,Cn1ncc2c(NCC3CCS(=O)(=O)C3)nc(C3CCCC3)nc21 (stereo unspecified),-5.604%
17,O=C(Nc1cccnc1)[C@H]1C[C@@H]2CCN(c3nncs3)C[C@H]2O1.O=C(O)C(F)(F)F.O=C(O)C(F)(F)F,12.63%
18,c1ccc(CCN2CCN(C3CCOC4(CCOCC4)C3)CC2)nc1 (stereo unspecified),69.95%
19,O=C(c1cc(C2CC2)[nH]n1)N1CCN(Cc2ccsc2)CC1,-9.211%
20,OCC1CCCCN1CCn1ccnc1-c1nc2ccccc2[nH]1 (stereo unspecified),1.292%
21,O=C(Cc1cc(-c2ccc3c(c2)OCO3)on1)NC1CCCC1,-5.202%
22,CC(Cc1cn(CCc2n[nH]c(=O)[nH]2)nn1)c1ccccc1 (stereo unspecified),124.9%
23,C=C(C)CN1C(=O)CC(Cc2ccc(F)cc2)C1=O (stereo unspecified),-35.72%

row,SMILES,Percent Effect
1,CCNC(=O)C1CCCN(c2cccc(C(F)(F)F)n2)C1 (stereo unspecified),5.494%
2,CCOc1cc2c(cc1CN1CCC3(CCCNC3=O)C1)CCC2 (stereo unspecified),106.5%
3,Cc1cnc(C)c(N2CCN(Cc3ccc(-c4cc[nH]n4)o3)CC2)n1,2.715%
4,OC1CCCOC12CCN(Cc1nnc(-c3cccnc3)o1)CC2 (stereo unspecified),-12.47%
5,CC(C)c1nccn1CCn1cnc2ccsc2c1=O,2.985%
6,Cc1cccc(CN2CCc3c(COCC(=O)N(C)C)nn(C)c3C2)n1.O=C(O)C(F)(F)F.O=C(O)C(F)(F)F,1.951%
7,CC(C)C(=O)N(C)Cc1nc(N2CCCC2)ncc1-c1ccncc1.Cl,82.87%
8,CCN1CCCN(c2ccc(-n3ccc(C)n3)nn2)CC1,-3.628%
9,NC(=O)c1ccc(N2CCCCC2)c(NC(=O)c2cc(Br)ccc2F)c1,10.52%
10,O=C(c1ccc2c(c1)CCCC2)N1CCOCC1c1ncon1 (stereo unspecified),4.25%
11,O=C1CCc2cc(C(=O)NCc3ccc(-n4cncn4)nc3)ccc2N1,-4.762%
12,O=C(c1cc(C2CC2)[nH]n1)N1CCN(Cc2ccccc2)CC1,113.8%
13,O=C(CCc1ccco1)Nc1cccc(S(=O)(=O)C(F)F)c1,1.803%
14,N#Cc1c(F)cccc1N1CCN(S(=O)(=O)c2cccs2)CC1,-7.537%
15,CS(=O)(=O)N1C[C@@H]2COC[C@]2(C(=O)NCCc2cccs2)C1,-42.96%
16,CCN(C)Cc1cccc(CNC(=O)CSCc2ccccn2)c1,99.73%
17,CC(=O)c1cccc(S(=O)(=O)N2CSCC2C(=O)NCC(F)(F)F)c1 (stereo unspecified),8.95%
18,COCC(=O)N1CCN(c2ccc(C(=O)OC)cc2)CC1C (stereo unspecified),-2.487%
19,COc1ccc(NC(=O)N2CCC(c3nnc[nH]3)CC2)cc1C,-18.03%
20,O=C(O)C(F)(F)F.O=C(c1ccsc1)N1CCO[C@@H]2CN(Cc3ccccn3)CC[C@@H]2C1,3.038%
21,CCC(CO)N(Cc1ccc(C(=O)O)cc1)Cc1ccsc1 (stereo unspecified),4.353%
22,Cc1[nH]c2ccc(C#N)cc2c1CCNc1ncnc2c1CCNCC2,9.456%
23,CCc1nc(CN2CCCC(Cn3nc(C)nc3C)C2)no1 (stereo unspecified),81.07%

# — ChEMBL document CHEMBL3988442, “University of Dundee, Small-Polar-MMV Screening Library” (2021)
